Screening data: PubChem BioAssay, National Center for Advancing Translational Sciences (NCATS)
D2 ag-1 = Beta-Arrestin HTS for Positive Allosteric Modulators of the Human D2 Dopamine Receptor: Agonists; actives 0.084% (n = 360,000); activation, % (test concentration not listed); D(2) dopamine receptor (Homo sapiens), P14416; DiscoveRx PathHunter D2 beta-arrestin, luminescence, 90 min; 100% = 57 uM dopamine signal; in the data active = activation above about 40%; inconclusive = between about 15% and that limit
Target sequence (P14416 whole entry, looked up): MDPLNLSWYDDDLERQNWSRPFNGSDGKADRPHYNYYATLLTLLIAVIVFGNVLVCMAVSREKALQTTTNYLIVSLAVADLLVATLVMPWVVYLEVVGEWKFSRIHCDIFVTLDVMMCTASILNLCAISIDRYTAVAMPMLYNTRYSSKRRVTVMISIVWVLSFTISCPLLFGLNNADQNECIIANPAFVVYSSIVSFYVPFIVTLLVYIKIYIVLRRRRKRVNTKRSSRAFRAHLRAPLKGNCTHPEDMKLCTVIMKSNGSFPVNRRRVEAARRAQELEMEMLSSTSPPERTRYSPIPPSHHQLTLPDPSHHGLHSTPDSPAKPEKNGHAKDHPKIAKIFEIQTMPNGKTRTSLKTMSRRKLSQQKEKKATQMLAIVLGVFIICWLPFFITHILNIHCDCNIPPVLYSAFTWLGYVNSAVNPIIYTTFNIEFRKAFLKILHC
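DiscoveRx PathHunter D2 beta-arrestin cells (2,100/well) attached overnight, then compound-stimulated 90 min at 37 C in HBSS/10 mM HEPES/0.1% Tween-20 buffer; beta-galactosidase complementation read by luminescence after 1 h at ambient temperature. Dopamine 57 uM final (EC100) as control.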
D2 ag-2 = HTS Assay for Allosteric Agonists of the Human D2 Dopamine Receptor: Primary Screen for Agonists; D(2) dopamine receptor (Homo sapiens), P14416; activation, % at 2 µM; AID 485358, 2010; actives 0.53% (n = 340,000); HEK293 T-REx D2 cells, calcium flux agonist mode;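 active = activation over 3 SD above normal in the single-dose calcium agonist read, cut at about 30% in these data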
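Tetracycline-induced HEK293 Trex cells with D2 receptor force-coupled to calcium signaling, plated overnight at 30 C and loaded with no-wash calcium dye. Calcium flux read kinetically for 180 s after compound addition; responses flag agonists.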
D2 PAM-1 = HTS Assay for Positive Allosteric Modulators of the Human D2 Dopamine Receptor: Primary Screen for Potentiators; D(2) dopamine receptor (Homo sapiens), P14416; HEK293 T-REx D2, calcium flux, EC20 dopamine potentiation; potentiation, % at 10 µM; actives 0.34% (n = 340,000); AID 485347, 2010;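 active = potentiation over 3 SD above the plate norm, cut at about 30% in these data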
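Potentiation of an EC20 dopamine calcium response is measured in a force-coupled, tetracycline-inducible Hek293 Trex D2 line. Compound-only kinetic reads over 180 s flag agonists before dopamine addition.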
D2 PAM-2 = Beta-Arrestin HTS for Positive Allosteric Modulators of the Human D2 Dopamine Receptor: Potentiators; AID 624464, 2012; potentiation, % (test concentration not listed); D(2) dopamine receptor (Homo sapiens), P14416; actives 0.23% (n = 360,000); DiscoveRx D2 beta-arrestin cells, luminescence, 90 min; 100% = 57 uM dopamine signal; in the data active = potentiation above about 50%; inconclusive = mostly about 30% to 49%
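PathHunter beta-arrestin assay in DiscoveRx D2 cells. Compounds were added with an EC20 of dopamine (50 nM final) for 90 min at 37 deg C. Luminescence was read 1 h after detection reagent, with 57 uM dopamine as the EC100 control.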
D2 antag = HTS Assay for Allosteric Antagonists of the Human D2 Dopamine Receptor: Primary Screen for Antagonists. D(2) dopamine receptor (Homo sapiens), P14416. HEK293 TREx D2 cells, calcium flux, dopamine EC80. inhibition, % at 10 µM. actives 2% (n = 340,000); in the data active = inhibition above about 30%; inactive = below that, where a call was filed
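In this primary screen, negative modulation is detected by tracking calcium flux after an EC80 dopamine challenge in inducible HEK293 T-REx D2 cells preexposed to test compound for 180 s.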
Numbers stand for hits; 0 = inactive; ? = inconclusive; - = no result given. Only some compounds are listed: those with a hit (about 2.4% of all), similar ones and a draw of the others.

SMILES	D2 ag-1	D2 ag-2	D2 PAM-1	D2 PAM-2	D2 antag
Cc1ccc(OCc2nc(-c3ccc(C(=O)N4CCN(c5ccccc5F)CC4)cc3)oc2C)cc1	-	0	0	-	-
O=C1CCCCCN1CSc1nc2ccccc2s1	0	0	36.5	0	0
CCc1ccccc1NC(=O)CC(C)n1nc(C)cc1C (stereo unspecified)	-	0	0	-	-
CCc1ccc(NC(=O)c2ccc3c(=O)n4c(nc3c2)CCCCC4)cc1	0	0	0	0	0
CC1CCCC(C)N1CCCNC(=O)Cn1ncc2c([nH]c3ccccc32)c1=O (stereo unspecified)	0	0	0	0	0
O=C(N/N=C/C(Br)=C\c1ccccc1)c1ccc2nc[nH]c2c1	0	0	0	0	34
O=C(/C=C/c1c(Cl)cccc1Cl)NCCCn1ccnc1	0	-	-	0	-
Cc1ccccc1-c1noc(C23CC4CC(CC(C4)C2)C3)n1	0	0	0	0	75
c1ccc(COC2COC3C(OCc4ccccc4)COC23)cc1 (stereo unspecified)	0	-	-	0	-
CCOC(=O)C1CCCN(CC(=O)Nc2c(C(=O)OC)[nH]c3ccccc23)C1 (stereo unspecified)	0	-	-	0	-
CC(C)COP(=O)(OCC(C)C)C(O)c1ccc(F)cc1 (stereo unspecified)	0	0	0	0	0
Cc1cccc(NC(=O)CN(CC2CCCO2)C(=O)c2ccc(S(C)(=O)=O)cc2)c1C (stereo unspecified)	0	0	0	0	0
CCCn1cc(S(=O)(=O)CC(=O)Nc2ccc(OC)cc2OC)c2ccccc21	0	0	0	68.1	0
CC(=O)c1ccc(NC(=O)Cn2cc(S(=O)(=O)Cc3ccccc3Cl)c3ccccc32)cc1	-	0	0	-	-
Cc1cc(S(=O)(=O)N2CCCC(N(C)CCc3ccccn3)C2)c(C)cc1Cl (stereo unspecified)	0	0	0	0	0
CC1CCN(C(=O)CSc2nnc3ccc(-c4cccnc4)nn23)CC1	0	0	0	0	38
CNC(=O)c1ccccc1NC(=O)c1ccco1	0	0	33.6	0	0
CCN(CC(=O)NC)S(=O)(=O)c1ccc(Br)cc1	0	0	33.8	0	0
CCN1CCN(CCC(=O)Nc2ccc3c(c2)OCO3)CC1	0	0	0	0	0
Cc1ccc(CN2CC(N3CCCCC3)CS2(=O)=O)cc1 (stereo unspecified)	0	-	-	0	-
COc1ccc(NC(=O)N(C2CCCCC2)C2CCN(C(C)C)CC2)c(OC)c1	0	0	-	0	49.9
CC(C)Cc1nnc(NC(=O)C2CCCN(C(=O)c3ccc(Cl)cc3)C2)s1 (stereo unspecified)	0	-	-	0	-
CCn1nc(CC(=O)Nc2ccc(-n3cnnn3)c(OC)c2)c2ccccc2c1=O	0	0	0	0	35
CCOC(=O)c1cc(NC(=O)c2ccc(Cl)cc2)c(=O)n2c1oc1ccc(Cl)cc12	0	0	0	0	31.5
CCNC(=O)NC(=O)C(C)Oc1ccc(Br)cc1Br (stereo unspecified)	0	0	0	0	0
SMILES	D2 ag-1	D2 ag-2	D2 PAM-1	D2 PAM-2	D2 antag
C=C(C)c1cccc(C(C)(C)NC(=O)NCc2ccncc2)c1	0	0	0	0	34.5
CCOc1ccc(N2C(=O)N(Cc3ccc(C)cc3C)c3ccccc3S2(=O)=O)cc1	-	0	0	-	-
CCc1ccc(CNC(=O)c2ccc3c(c2)nc2n3CCOC2)cc1	-	-	0	-	-
CCn1c(=O)n(CC)c2cc(N3CCCC3)c(NC(=O)Nc3cc(C)cc(C)c3)cc21	-	0	0	-	-
CC(C)CCN1C(Nc2ccccc2)=NC[C@@H]1CC(C)C	0	0	0	0	0
CCCNS(=O)(=O)c1ccc(OCC(=O)NCCCOC)cc1	0	0	0	0	30.2
CCOc1ccc(S(=O)(=O)c2cc3cccc(OCC)c3oc2=O)cc1	-	0	0	-	-
O=C1CN(C(=O)COC(=O)c2ccc([N+](=O)[O-])s2)c2ccccc2N1	?	-	-	68.8	-
Cn1c(=O)c2c(nc(NCc3ccco3)n2C/C=C/c2ccccc2)n(C)c1=O	0	0	0	63.9	0
Cc1onc(-c2ccccc2)c1C(=O)OCC(=O)Nc1ccc(Cl)cc1	0	0	0	0	37.4
C[N+](C)(C)CCN(Cc1ccc(Cl)cc1)c1ccccn1	0	0	0	0	0
COc1ccc(C)cc1NC(=O)NC1CCN(Cc2ccccc2)CC1	0	0	0	0	75.1
Cc1onc(-c2ccccc2)c1C(=O)NNC(=O)c1ccccc1O	0	0	0	0	0
CCCCN(C(=O)c1cc(S(=O)(=O)N2CCCCC2)ccc1Cl)c1c(N)n(CCC)c(=O)[nH]c1=O	0	-	-	0	-
CCOC(=O)c1nc(Nc2ccccc2CC)c2ccccc2n1	0	0	0	0	33
COC(=O)[C@]1(Cc2ccccc2)N[C@H](CN(C)C(=O)c2ccc(F)cc2)[C@@H]2C(=O)N(Cc3ccccc3)C(=O)[C@@H]21	0	-	-	0	-
COc1ccc(N2C(=O)c3ccccc3NC2c2ccc(NC(C)=O)cc2)c(OC)c1 (stereo unspecified)	0	0	0	0	0
COc1ccc(/C=C2\SC(=S)N(CCC(=O)NC3CCCC3)C2=O)cc1OC	0	0	0	0	0
CC(CNC(=O)C1CCN(S(=O)(=O)c2ccc3c(ccn3C)c2)CC1)c1ccccc1 (stereo unspecified)	-	0	0	-	-
C[C@H](CO)N1C[C@H](C)[C@@H](CN(C)S(=O)(=O)c2ccccc2)Oc2ccc(NC(=O)Nc3ccc4c(c3)OCO4)cc2C1=O	0	-	-	0	-
Cc1cc2ncn(/N=C/c3ccc([N+](=O)[O-])s3)c2cc1C	0	0	0	71.2	0
Cc1ccc(SCCC(=O)NCc2ccco2)cc1	0	0	35.0	0	0
C=CCOc1c(OC)cc(/C=N/Nc2cccc(C(=O)O)c2)c(Br)c1Br	0	0	0	0	0
COc1ccc(OCC(O)CNC(C)c2ccccc2)cc1 (stereo unspecified)	0	0	0	0	0
C/C=C(\C)CN1CCc2cc(OC)c(OC)cc2C1	0	0	30.8	0	0
Cc1ccc(NC(=O)Nc2cc(S(=O)(=O)N(C)C)ccc2C)cc1	0	0	0	0	37.0
COc1cc(/C=c2\s/c(=C(/C#N)C(=O)N3CCCC3)n(-c3ccccc3)c2=O)ccc1O	0	39	0	0	0
CCSc1nc2c(c(=O)[nH]c(=O)n2C)n1C/C=C(/C)Cl	0	0	48.4	0	0
